In the library only some 11% were active in any assay of this set; here they are far more common.
FLuc inh: blocks purified firefly luciferase enzyme activity | P08659 | Potency, µM (titrated, usually from 115 µM), hits mostly inhibitors | hit rate 2.5% among 76,000 | purified P. pyralis luciferase, luminescence, biochemical; further: nearly all actives have a fitted effect of over 65% in size
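Biochemical qHTS: compound (6-point titration) added to 10uM D-luciferin plus 10uM ATP in Tris acetate pH 7.5 buffer with Mg, Tween-20 and BSA, then purified enzyme at 10nM; light output imaged.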
HEK293 tox: cytotoxic compounds in HEK 293 cells | HEK 293 viability, ATP luminescence (CellTiter-Glo), 48-72 h | hit rate 6.6% among 94,000 | Potency, µM (series often up to 115 µM), inactives show at the top dose activity change, negative = cytotoxicity, actives largely listed as inhibitors; further: nearly all actives have a fitted effect of over 60% in size
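Pintool-delivered compounds were incubated with HEK 293 cells (250 cells/well) at 37 degree Celsius for 48 or 72 hr. ATP-dependent luminescence (CellTiter-Glo) then reported remaining viable cells.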
NPR1 antag: blocks ANP-stimulated signaling of human Npr1 receptor | HEK293 hNpr1 GloSensor cGMP, ANP-stimulated luminescence | Potency, µM (doses to about 46.3 µM), for inactives: at the highest dose activity change, negative = inhibition, actives largely listed as inhibitors | hit rate 1.6% among 76,000 | AID 1347048; calls by dose curve; further: nearly all actives have a fitted effect of over 60% in size
Target sequence (P16066 whole entry, looked up): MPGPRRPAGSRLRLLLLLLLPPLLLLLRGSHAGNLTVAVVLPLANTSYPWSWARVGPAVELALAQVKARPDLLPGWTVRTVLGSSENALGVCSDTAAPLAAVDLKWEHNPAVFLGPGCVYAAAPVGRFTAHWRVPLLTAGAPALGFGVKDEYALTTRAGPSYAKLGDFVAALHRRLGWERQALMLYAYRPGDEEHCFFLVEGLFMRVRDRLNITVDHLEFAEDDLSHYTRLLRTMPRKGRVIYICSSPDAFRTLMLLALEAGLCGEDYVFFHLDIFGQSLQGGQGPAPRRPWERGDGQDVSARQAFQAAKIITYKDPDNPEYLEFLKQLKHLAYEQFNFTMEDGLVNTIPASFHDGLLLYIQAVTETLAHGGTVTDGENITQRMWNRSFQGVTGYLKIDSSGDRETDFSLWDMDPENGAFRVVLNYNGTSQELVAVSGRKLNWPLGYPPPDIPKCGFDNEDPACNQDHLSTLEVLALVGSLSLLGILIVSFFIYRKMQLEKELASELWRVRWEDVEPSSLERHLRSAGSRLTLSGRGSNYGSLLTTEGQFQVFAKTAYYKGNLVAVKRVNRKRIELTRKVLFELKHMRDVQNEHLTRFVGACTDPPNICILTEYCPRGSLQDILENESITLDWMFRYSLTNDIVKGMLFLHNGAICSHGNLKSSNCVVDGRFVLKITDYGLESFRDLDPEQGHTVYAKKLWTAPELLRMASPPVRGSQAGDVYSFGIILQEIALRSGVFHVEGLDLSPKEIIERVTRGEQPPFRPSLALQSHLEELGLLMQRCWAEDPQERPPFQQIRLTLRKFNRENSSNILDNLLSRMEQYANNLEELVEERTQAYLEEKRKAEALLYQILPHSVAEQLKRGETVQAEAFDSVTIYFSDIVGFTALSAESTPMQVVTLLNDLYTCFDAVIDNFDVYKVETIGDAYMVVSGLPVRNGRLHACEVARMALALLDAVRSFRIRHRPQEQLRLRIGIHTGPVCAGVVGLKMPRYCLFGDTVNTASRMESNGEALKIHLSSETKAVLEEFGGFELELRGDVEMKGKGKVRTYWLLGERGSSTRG
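Compound pre-incubated 30 min at room temperature on GloSensor-loaded HEK293 cells stably carrying hNpr1 and the pGS-40F cGMP biosensor. Stimulation uses hNppA at 0.1 nM final; luminescence is taken at baseline and 20 min post-agonist.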
NIH3T3 tox: NIH 3T3 cell cytotoxicity; NIH 3T3 viability, CellTiter-Glo ATP luminescence, 48-72 h; Potency, µM (doses to about 96.7 µM), without a hit: top-dose activity change, negative = cytotoxicity, actives largely listed as inhibitors; hit rate 4.3% among 94,000; AID 1345082; further: nearly all actives have a fitted effect of over 55% in size
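Cytotoxicity was measured by CellTiter-Glo ATP luminescence after 48 or 72 h compound exposure at 37 °C. Mouse NIH 3T3 fibroblasts were seeded at 400 cells/well and dosed by 23 nL pin transfer.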
The depositor's hits bear a star; i = inactive; ? = inconclusive; . = no result shown; ! = a repeat was not active; [ ] = another dose, or the depositor's remark. Unless noted, the call rests on the fitted dose curve; in most records, active means well fitted curve in the direction sought with a large enough effect; inconclusive means small, poorly fitted or top-dose-only effect, or another doubt; inactive means no such curve, though single readings can be large; an effect the other way counts as inactive or inconclusive. On the % scale 0 is the no-effect control and ±100 the full control effect; potency means the concentration at half of the fitted maximal effect.

SMILES | FLuc inh | HEK293 tox | NPR1 antag | NIH3T3 tox
NCCn1cc(C(=O)NCc2cc3n(n2)CCN(C2CCCCC2)C3)nn1 | i | 0.9% | 4.2% | 2.9%
O=C(COc1ccccc1)N1CCOCC12CCN(Cc1ccccc1)CC2 | i | 44.7µM* | 3.2%[70.6 µM] | ?
COc1ccc(-c2noc([C@@H]3C[C@@H](O)CN3Cc3ccc(F)cc3)n2)cc1 | 44.7µM* | ? | -9.5%[70.6 µM] | -16.7%[174 µM]
COCCNC(=O)N1CCCC(c2noc(COc3ccccc3)n2)C1 (stereo not drawn) | i | -13.1% | -12.7% | -17.0%
Cc1ccccc1C1(O)CCN(C(=O)c2ccc(C#CC(C)(C)O)o2)C1 (stereo not drawn) | i | ? | -11.1% | 35.5µM*
Cc1cccc(C(=O)N2CCCN(c3cc(-c4ccc(Cl)cc4)[nH]n3)CC2)c1 | i | ? | -29.8% | ?
Cc1ccsc1CN1CC(Oc2ccccc2C(=O)NCc2ccccc2)C1 | . | 39.8µM* | . | 39.8µM*
Cc1ccc(Cc2ccccc2C(=O)N2CCOC(C(F)(F)F)C2)cc1 (stereo not drawn) | i | ? | -11.3% | -27.9%
COC(=O)N1CCC(C(=O)N2CCC(c3nc4ncccc4[nH]3)CC2)C1 (stereo not drawn) | . | 35.5µM* | . | ?
Cn1cnnc1CC1CCCN(C(=O)NC2CCCC2)C1 (stereo not drawn) | i | -10.1% | -3.0% | -10.2%
COc1ccc(-c2cc(N3CCN(C(=O)Cc4ccc(F)cc4)CC3)n[nH]2)cc1 | i | 2.0% | -2.0% | -11.5%
O=C(NC1CCN(c2nccc(Nc3ccccc3Cl)n2)CC1)c1ccccc1Cl | . | 39.8µM* | . | ?
N#Cc1cccc(C(=O)N2CCC(n3cc(-c4nc(-c5ccccc5)no4)nn3)CC2)c1 | i | ? | -25.1% | -34.1%
O=C(c1cc2ccccc2[nH]1)N1CCc2c(n(Cc3cccnc3)n(CCc3ccccc3)c2=O)C1 | i | -18.7% | -8.0% | ?
CC(C)(O)C#Cc1ccc(C(=O)N2CC(=O)N(C3CCCCC3)CC(OCc3cccnc3)C2)o1 (stereo not drawn) | i | -2.8% | 0.3% | -6.3%
CCc1cccc2c(C(CC(=O)NCC(C)C)c3ccc(OC)c(OC)c3)c[nH]c12 (stereo not drawn) | i | -22.7% | 1.6% | -14.9%
Cc1cc(C)cc(C(=O)N2CC(C(=O)NC3CCCCC3)C3(CCOCC3)C2)c1 (stereo not drawn) | i | -19.3% | 0.2% | -11.4%
O=C1CC(c2ccccc2)N(C(=O)CNC(=O)c2cc(C3CC3)[nH]n2)CCCCCCN1 (stereo not drawn) | i | i | -7.8% | ?
COCC(=O)NC1CCC12CCN(C(=O)c1cccc3[nH]ccc13)CC2 (stereo not drawn) | i | 1.4% | 5.7% | -0.5%
c1ccc(-c2noc(-c3cncnc3NC3CCCCCC3)n2)cc1 | i | 3.2% | 3.0% | i
O=S(=O)(c1ccc(C(F)(F)F)cc1)N1CCC(C2CCNC2)CC1 (stereo not drawn) | i | 79.4µM* | 0.3% | ?
COc1cccc(CN2CC[C@H](c3nc4ccccc4[nH]3)C2)c1 | i | ? | 2.5%[70.6 µM] | -17.9%[138 µM]
Cc1nn(C)c(C)c1S(=O)(=O)N1CCCC(C(=O)N2CCCn3nc(-c4ccc(F)cc4)cc3C2)C1 (stereo not drawn) | . | 31.6µM* | . | ?
CC1Oc2ccc(NC(=O)c3c(F)cccc3F)cc2CN(Cc2cc(F)cc(F)c2)C1=O (stereo not drawn) | i | ? | -17.8% | ?
O=C(NCc1ccccc1)N1CCC(Oc2ncccc2C(=O)N2CCCCC2)C1 (stereo not drawn) | i | 1.2% | -1.0% | -3.0%
SMILES | FLuc inh | HEK293 tox | NPR1 antag | NIH3T3 tox
Clc1ccc(-c2nnc([C@H]3CCN(Cc4c[nH]c5ccccc45)C3)o2)cc1 | i | ? | -28.3%[70.6 µM] | 112µM*
CC1(c2ccccc2)N(Cc2ccccc2)C(=O)OC12CCN(c1cccnc1)CC2 (stereo not drawn) | i | 70.8µM* | -1.5%[70.6 µM] | 89.1µM*
Clc1cc(Cl)cc(NC2CNC2)c1 | . | 63.1µM* | . | 56.2µM*
COc1ccc(CN2CCC3(Cc4ccccc4NC3=O)C2)cc1 (stereo not drawn) | i | ? | -27.5%[70.6 µM] | ?
O=C1CC2(CCN(Cc3ccc(C(F)(F)F)cc3)CC2)Oc2ccccc2N1 | i | 44.7µM* | -26.6% | ?
CN(C)C(=O)c1ccc(-c2cc3c(cn2)CN(CCc2ccccc2)CCN3)cc1 | i | ? | -14.0%[70.6 µM] | ?
COc1ccc(-n2nc(C3CCN(Cc4ccc(C)cc4)CC3)[nH]c2=O)cc1 | i | 39.8µM*! | -14.4% | ?
COc1ccc(Nc2cnc3ccc(-c4ccc(OC)nc4)nn23)cn1 | i | ? | 2.2%[70.6 µM] | ?
COc1ccccc1-c1ccc(CN2CCN(c3cc(Cl)ncn3)C(=O)C2)cc1 | i | 44.7µM* | -11.0%[70.6 µM] | ?
O=C(NC1CC1)c1ccccc1OCC1CCCN(Cc2cccc3[nH]ccc23)C1 (stereo not drawn) | i | 35.5µM* | -9.9% | -23.6%
CCCS(=O)(=O)N1CCC2(CC1)CN(Cc1ccc(OC)cc1)C2=O | i | -14.1% | -10.1% | -24.0%
COc1ccc(CN2C=C(C(=O)OCc3nc(Cc4cccc(C)c4)no3)C(C)=NS2(=O)=O)cc1 | i | -18.5% | -1.8% | -33.3%
COc1ccccc1Nc1ccnc(N2CCCC(C(=O)NCc3ccc(F)cc3)C2)n1 (stereo not drawn) | . | 14.1µM* | . | 20µM*
CN(CC1(C)CCOCC1)C(=O)c1ccc(F)c(Cl)c1 | i | -4.6% | 1.2% | 2.6%
COCc1nc(CCNC(=O)COc2ccc(F)cc2)no1 | i | -5.7% | 0.0% | i
COc1ccccc1-c1nccc2c(=O)cc(C3=CCOCC3)oc12 | i | 63.1µM* | -1.2%[70.6 µM] | 12.6µM*
CN(C)c1ccc(C(=O)N2CCCN(c3cc(-c4ccc(Cl)cc4)[nH]n3)CC2)cc1 | i | ? | ? | ?
N#Cc1ccc(C(=O)N2C[C@@H]3C[C@H](C2)c2c(-c4ccc5ccccc5c4)ccc(=O)n2C3)cc1 | i | i | 0.3% | -1.5%
Cc1ccc(Nc2ccnc(N3CCC(NC(=O)N(C)C)CC3)n2)cc1 | . | ? | . | 44.7µM*
COc1ccc(-c2ccc3ncc(Nc4ccnc(N5CCOCC5)c4)n3n2)cc1OC | ? | ? | 3.5%[70.6 µM] | 44.7µM*
CCCc1nnc(C[C@@H]2C[C@@H](C(C)C)[C@H](CNc3cccnc3)C=C2C)o1 | i | 89.1µM* | -8.9%[70.6 µM] | 25.1µM*
COc1cccc(-c2cc(C3CCN(S(=O)(=O)c4ccc(F)cc4F)CC3)[nH]n2)c1 | i | 25.1µM* | ? | ?

Screens deposited in PubChem by National Center for Advancing Translational Sciences (NCATS).
